# Data published in PubChem BioAssay (NCATS).
# Records with an inconclusive call do not appear. Values without a mark were called inactive. Calls of active or inactive are those of the source. Calls follow the shape of the dose curve; as a rule, active = well fitted inhibition curve with a large enough effect; inconclusive = small, poorly fitted or top-dose-only effect; inactive = flat fitted curve, though single readings scatter.
# Test system: NIH3T3
# Experiment: Cytotoxic Profiling of Annotated Libraries Using Quantitative High-Throughput Screening (AID 1296008); also: nearly all actives have a fitted effect of over 60% in size
# Conditions: Five cell lines viability, CellTiter-Glo ATP luminescence, 48-72 h; max response: active compounds read low
# Outline: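 Compounds were pin-transferred onto cells and incubated 48 or 72 hr at 37 degree Celsius, 95% humidity. CellTiter-Glo was added, plates sat 10 min at room temperature, then ATP-coupled luminescence was imaged as the viability read-out.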
# % is scaled to controls: 0 for no effect and ±100 for the full control effect; potency is read from the fitted curve at half-maximal effect.
SMILES,max response,Potency
C=C1C(=O)OC2C3=C(C)C(=O)CC3C(C)CC(O)C12 (stereo not drawn),-16.4%,–
Cc1ccc(S(=O)(=O)N2CCC[C@H]2c2ccc(F)cc2)cc1,-13.3%,–
CCN(CC)C(=O)c1ccc(Nc2nc(OCC3CCCCC3)c3[nH]cnc3n2)cc1,–,10.3 µM (active)
CCC/C=C/c1cc2c(C=O)c(O)c(CC=C(C)C)cc2o1,-11.8%,–
CCCOc1ccc(CCc2nc3cc(-c4c(C)noc4C)ccc3n2CCN2CCOCC2)cc1,-3.98%,–
CN(C)CCN(Cc1ccc(-c2ccc(CNCCc3ccccc3)cc2)cc1)C(=O)CCC1CCCC1,–,4.11 µM (active)
O=C(Nc1ccnc(NC(=O)C2CC2)c1)c1c(Cl)cccc1Cl,–,6.51 µM (active)
CC(=O)O[C@@H]1[C@@H](OC(C)=O)[C@H](C)O[C@@H](O[C@H]2[C@@H]3C=CO[C@@H](O[C@@H]4O[C@H](CO)[C@@H](O)[C@H](O)[C@H]4O)[C@@H]3[C@@]3(CO)O[C@@H]23)[C@@H]1OC(=O)/C=C/c1ccccc1,-8.05%,–
O=c1cc(N2CCOCC2)nc2c3ccccc3ccn12,-3.69%,–
C=C1C(=O)O[C@H]2C1CCC(C)=C1C(=O)C=C(C)[C@@]12O (stereo partly drawn),-6.36%,–
C=C1C(=O)O[C@@H]2C[C@]3(C)[C@@H](CCC(C)O)[C@@H]3C[C@H]12 (stereo partly drawn),-15.1%,–
COc1cc2ncnc(Oc3ccc(CC(=O)Nc4cnn(C(C)C)c4)cc3)c2cc1OC,–,23.1 µM (active)
COc1cc(CCO)ccc1O[C@@H]1O[C@H](CO)[C@@H](O)[C@H](O)[C@H]1O,-23.9%,–
